Screens from PubChem BioAssay.
MCL1 BIM primary – inhibitors of human MCL1 binding to BIM-BH3 peptide. AID 2057. hit rate 0.68% among 320,000. inhibition, % at 10.9 µM. GST-MCL1 / FITC-Bim-BH3 fluorescence polarization;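 active = inhibition above the mean inhibition of all tested compounds plus 3 SD, set per campaign, cut at about 40% in these data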;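 also: 0% = DMSO wells and 100% = unlabeled Bim-BH3 peptide control; higher means more loss of mP so more displacement of Bim peptide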
Mcl-1 Bim block – inhibitors of Bim-Mcl-1 interaction, human. Q07820. AID 1009. inhibition, % at 10 µM. Bead-based flow cytometry, Bim peptide-Mcl-1 binding. hit rate 0.1% among 190,000; in the data active = inhibition above about 40%;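 also: 0% = no compound tracer wells and 100% = peptide blocker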
Mcl1 Noxa PPI – Mcl-1/Noxa interaction inhibition. hit rate 1.5% among 220,000. inhibition, % at 21.7 µM. AID 1022. TR-FRET Mcl-1/Noxa peptide binding, 2 h. Q07820;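 active = compounds that cut the protein-peptide binding signal by more than 50% relative to plate controls in a single-dose test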;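 also: His-tagged Mcl-1 with rhodamine Noxa BH3 peptide and terbium anti-His antibody; 0% = Mcl-1 plus Noxa peptide wells and 100% = peptide-only wells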
Mcl1-Bid inh – disrupts binding of human Mcl-1 to Bid peptide; Q07820; TR-FRET Mcl-1/Bid-Dy647 peptide binding, 1536-well; inhibition, % at 21.7 µM; hit rate 0.97% among 220,000; AID 1021;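 active = compounds that cut the binding signal by more than half at the single screening dose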;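 also: His-tagged Mcl-1 with europium anti-His antibody binding Bid BH3 peptide; 0% = Mcl-1 plus peptide wells and 100% = peptide-only wells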
Bcl-xL conf – Bcl-xL (human) inhibition, MCL1 counter-screen confirmation; AID 2166; hit rate 54% among 1,700; GST-Bcl-xL / FITC-Bim BH3 peptide FP binding; inhibition, % at 10.9 µM; shares compounds with MCL1 BIM primary;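 active = inhibition above a cutoff equal to the mean inhibition of all tested compounds plus 3 SD, cut at about 30% in these data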;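 also: 0% = DMSO wells and 100% = unlabeled Bim BH3 control peptide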
Target sequence (Q07817 whole entry, looked up): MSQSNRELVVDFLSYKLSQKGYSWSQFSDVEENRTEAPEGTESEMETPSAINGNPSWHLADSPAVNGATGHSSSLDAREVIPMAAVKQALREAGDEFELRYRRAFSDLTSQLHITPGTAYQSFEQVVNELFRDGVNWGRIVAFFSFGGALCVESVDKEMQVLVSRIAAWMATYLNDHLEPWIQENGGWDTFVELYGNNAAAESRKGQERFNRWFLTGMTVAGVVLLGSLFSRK
MCL1 inh confirm – MCL1-BIM-BH3 interaction inhibition, confirmation | shares compounds with MCL1 BIM primary | GST-MCL1 / FITC-Bim-BH3 fluorescence polarization | inhibition, % at 10.9 µM | hit rate 61% among 1,700 | AID 2168;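 active = inhibition above the average of all tested compounds plus 3 SD, cut at about 40% in these data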;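 also: 0% = DMSO wells and 100% = unlabeled Bim-BH3 control peptide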
Numbers without * were called inactive; . = no result given; + = active, no number. Most compounds without a hit are left out; they make up all but 2% or so of the library.

SMILES | MCL1 BIM primary | Mcl-1 Bim block | Mcl1 Noxa PPI | Mcl1-Bid inh | Bcl-xL conf | MCL1 inh confirm
CCOC(=O)c1c(C)oc2c1c(C=NCc1ccccn1)c(O)c1ccccc12 | . | 0 | 1 | -28 | . | .
Cc1onc(-c2ccccc2Cl)c1C(=O)NCc1ccco1 | 66* | 0 | 37 | -15 | 28 | 65*
Cn1ccc2cc3c(cc21)CCN3C(=O)Nc1cccnc1 | 46* | . | . | . | 39* | 50*
CCOC(=O)N1CC=C2C(C#N)=C(N)C(C#N)(C#N)[C@H](c3ccc(OC(C)C)c(OCC)c3)[C@H]2C1 | -7 | -1 | 9 | -50 | . | .
CC1CCN(c2nc3ccccn3c(=O)c2C=O)CC1 | 2 | -3 | -6 | -49 | . | .
CC(=O)n1cc([C@H]2C=C(C(=O)N3CCN(Cc4ccccc4)CC3)O[C@@H](OCCCCO)C2)c2ccccc21 | 70* | -1 | -21 | 3 | 15 | 23
COc1ccc(CCNC(=O)c2c(N)no[n+]2[O-])cc1OC | 96* | 0 | -16 | -9 | 2 | -1
Cc1ccc(C)c(NC(=O)CSc2nnc(-c3ccco3)o2)c1 | -2 | 0 | 2 | 2 | . | .
CC(=O)Nc1nc2cc3c(cc2s1)OCO3 | -1 | -1 | -2 | -18 | . | .
Cc1ccc(N2C(=O)CC(NNC(=O)Cc3ccc(F)cc3)C2=O)cc1Cl (stereo unspecified) | -1 | . | 3 | -41 | . | .
CCc1nnc(NC(=O)c2ccc(Cl)nc2)s1 | 9 | -5 | 20 | -14 | . | .
CCOC(=O)N1CCN(C(=O)c2cnn3c(C(F)(F)F)cc(-c4cccs4)nc23)CC1 | 2 | 1 | 0 | -38 | . | .
Cc1ccc(NCc2nc3ccccc3n2C)cc1 | -1 | 1 | 18 | -49 | . | .
COc1cccc(C(=O)N(c2ccc(OC)cc2OC)C2C=CS(=O)(=O)C2)c1 (stereo unspecified) | 54* | -2 | -1 | -21 | 5 | 3
CNc1ccc2c3c(cccc13)C(=O)N(C)C2=O | + | . | . | . | + | +
CC(=O)C[C@H](O)CC(=O)[C@H]1OC(=O)CCCCCCCc2ccccc21 | 4 | . | . | . | . | .
CCn1c(SC(C)C(=O)O)nc2sc3c(c2c1=O)CCC3 (stereo unspecified) | 44* | -1 | 67* | -58 | 15 | 52*
Cc1ccc(OCC(=O)N/N=C/C=C/c2ccco2)cc1 | 40* | -6 | 22 | -7 | 55* | 71*
CSCCC(NC(=O)COc1ccccc1)C(=O)N1CCOCC1 (stereo unspecified) | 2 | . | . | . | . | .
CCCCN1C(=O)N(C)C2NC(=O)NC21 (stereo unspecified) | 4 | -1 | -13 | -33 | . | .
N#Cc1ccccc1OCC(=O)Nc1ccccc1C(=O)NC1CC1 | -3 | . | . | . | . | .
Cc1ccsc1C(=O)N(CC(C)C)c1c(N)n(Cc2ccccc2)c(=O)[nH]c1=O | 10 | . | . | . | . | .
COc1ccc(NC(=O)COc2cccc(C(F)(F)F)c2)cn1 | 70* | . | . | . | 82* | 92*
CC1(C)CC(=O)C2=C(C1)OC1=C(C(=O)CC(C)(C)C1)C2c1ccc(O)cc1O | + | -5 | 41 | -20 | 148* | 194*
COC/C=C/C1=CC2=CC(=O)C(C)(OC(=O)c3cnc4ccccc4n3)C(=O)C2=CO1 (stereo unspecified) | 96* | . | . | . | 29 | 56*
SMILES | MCL1 BIM primary | Mcl-1 Bim block | Mcl1 Noxa PPI | Mcl1-Bid inh | Bcl-xL conf | MCL1 inh confirm
Cc1ccc(/C=C/C(=O)NCc2ccccn2)o1 | 41* | -8 | 74* | -75 | 21 | 51*
O=c1[nH]n2c(=O)c3c([nH]c2c1N=Nc1cccc(Cl)c1)CCC3 | 42* | 2 | 58* | -170 | 18 | 40
Clc1ccc(C2Nc3cccc4cccc(c34)N2)cc1 | 67* | . | . | . | 17 | 17
COc1cc(/C=C(\C#N)C(=O)Nc2cccc3ncccc23)cc(OC)c1OC | 3 | -6 | 21 | -7 | . | .
Cc1ccc2c(c1)c1c(n2CC(O)Cn2nc(C)c(Br)c2C)C(=O)CCC1 (stereo unspecified) | -4 | 3 | 9 | -8 | . | .
CCN=C1SC(C(=O)Nc2ccc(OCC)cc2)CC(=O)N1CC (stereo unspecified) | 2 | 0 | 11 | -22 | . | .
CCS(=O)(=O)N1CCC(C(=O)NC2CCCCC2)CC1 | 1 | 2 | 13 | -21 | . | .
Oc1ccc(/C=N/Nc2ncnc3c2ncn3Cc2ccccc2)cc1O | 57* | -4 | 24 | -61 | 11 | 33
CC(=O)N1CCN(c2nc(CC(C)C)c3c(c2C#N)CCC3)CC1 | + | 0 | 11 | -10 | 19 | 30
COc1cccc(N2CCN(CC(=O)Nc3ccc(SC(F)F)cc3)CC2)c1 | 0 | 4 | 27 | -33 | . | .
Cc1ccc(C(=O)NCCc2nnc3ccc(NCCCN4CCOCC4)nn23)cc1 | 9 | . | . | . | . | .
Cc1ccc2[nH]c3c(c2c1)CN(C(=O)CN(C)CC1OCCO1)CC3 | 61* | -8 | 0 | -38 | 9 | 11
CCOC(=O)C[C@H]1c2ccc(C(F)(F)F)cc2S(=O)(=O)N1c1cccc(OC)c1 | 41* | . | . | . | -5 | 43*
Cc1[nH]n2c(=O)c3c(nc2c1-c1ccccc1)CCCC3 | 2 | -3 | 19 | -10 | . | .
